From PubChem BioAssay
TEAD-YAP block: TEAD-YAP interaction inhibition, primary screen, TEAD-YAP interaction inhibitor project, luminescence, HEK-TIYL cells | inhibition, % at 9.12 µM | 640,000 compounds, 1.4% hits | AID 1259422, 2018 | TEAD-Gal4/YAP UAS-luciferase luminescence; in the data active = inhibition above about 32%;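 also: 0% = median of test compound wells and 100% = reference inhibitor wells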
GPR151 activ: activators of human GPR151, primary screen, cell-based, PathHunter beta-arrestin, luminescence | G-protein coupled receptor 151 (Homo sapiens), Q8TDV0 | PathHunter beta-arrestin GPR151 cells | activation, % at 11.2 µM | 650,000 compounds, 1% hits | AID 1508602, 2020; in the data active = activation above about 4.9%;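 also: 0% = median of compound wells and 100% = cells with positive control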
FBW7 act: FBW7 E3 ligase activators, primary screen, biochemical, AlphaScreen, human. normalized activity (activation), % at 26.1 µM. F-box/WD repeat-containing protein 7 (Homo sapiens), Q969H0. 650,000 compounds, 0.13% hits. AlphaScreen FBW7–phospho-cyclin E peptide binding, activator screen; in the data active = normalized activity above about 1.9%;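 also: purified mutant Fbw7 with reduced substrate affinity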
MITF primary: MITF inhibitors, primary screen, biochemical, AlphaScreen, human; AlphaScreen MITF homodimerization, bead proximity signal; Microphthalmia-associated transcription factor (Homo sapiens), O75030; 650,000 compounds, 0.91% hits; AID 1259374, 2018; inhibition, % at 2.6 µM; in the data active = inhibition above about 50%;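 also: 0% = vehicle wells with protein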
Target sequence (O75030 whole entry, looked up): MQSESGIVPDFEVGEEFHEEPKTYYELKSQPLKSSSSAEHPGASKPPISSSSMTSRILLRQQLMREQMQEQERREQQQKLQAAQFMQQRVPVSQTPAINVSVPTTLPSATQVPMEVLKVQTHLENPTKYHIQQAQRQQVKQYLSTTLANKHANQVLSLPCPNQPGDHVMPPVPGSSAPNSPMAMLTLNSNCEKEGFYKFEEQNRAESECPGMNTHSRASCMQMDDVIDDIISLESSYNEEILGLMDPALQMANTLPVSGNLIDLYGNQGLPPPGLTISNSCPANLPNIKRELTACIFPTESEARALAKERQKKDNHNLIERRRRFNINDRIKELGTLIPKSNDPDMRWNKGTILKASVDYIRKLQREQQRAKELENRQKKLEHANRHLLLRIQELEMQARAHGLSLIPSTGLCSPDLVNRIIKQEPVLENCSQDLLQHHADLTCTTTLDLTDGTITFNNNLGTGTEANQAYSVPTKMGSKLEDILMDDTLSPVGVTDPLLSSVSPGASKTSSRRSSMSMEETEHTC
The depositor's hits bear a star. A selection: hits, their analogues and other compounds. The true share with any hit is near 3.4%.

SMILES	TEAD-YAP block	GPR151 activ	FBW7 act	MITF primary
O=S(=O)(c1ccc2c(c1)N=Cc1c(nc3sccn13)O2)N1CCOCC1	-9	0	0	6
CC(C)(C)c1ccc(-c2nc3cc(NC(=S)NC(=O)c4ccco4)ccc3o2)cc1	43*	5	1	13
Cc1cc(C)c(C#N)c(SCc2nnc(-c3ccc(Cl)cc3)o2)n1	29	-1	0	4
CC(=O)Oc1ccccc1CC1(C)C(=O)Nc2c(C(F)(F)F)cccc21 (configuration not stated)	8	0	0	16
Oc1cccc2ccc(/C=C/c3cc4c(cc3Cl)OCO4)nc12	68*	-7	0	0
CSc1ccccc1NC(=O)/C=C/c1ccc([N+](=O)[O-])o1	56*	-1	0	2
C=C(C)CSc1nnc2n(C3CCCCC3)c(=O)c3c4c(sc3n12)CCCC4	-6	-1	0	6
COc1ccc2cc3c(N)nn(C(=O)Cc4c[nH]c5ccccc45)c3nc2c1	75*	0	0	5
COc1cc(NC(=O)c2cccc(-n3cc(Nc4nnnn4-c4ccccc4)cn3)c2)ccc1N1CCOCC1	32*	-1	0	2
O=C1CCCN1CCCNc1nc(Nc2ccc(N3CCOCC3)cc2)nc2c1ncn2-c1ccsc1	59*	-1	0	-1
Cc1cc(N2CCCCC2)nc(NCCNS(=O)(=O)Cc2ccccc2)n1	55*	-1	0	4
CC(=O)Oc1ccc(C(=O)Nc2cccc(F)c2)cc1	-41	-4	0	-7
COc1ccc2ccccc2c1CN1CCN(C(=O)c2cccnc2)CC1	0	-1	0	50
CCOC(=O)c1c(-c2ccccc2)oc2ccc(OCc3ccc(Cl)cc3)cc12	4	1	0	4
O=C(Nc1onc2c1CCCC2)c1ccc2c(c1)OCCO2	91*	-9	0	-6
Cc1ccc(C(=O)Nc2sc(C)c(C)c2C(=O)O)cc1	49*	-2	0	-4
N[C@H](Cc1ccc(F)cc1)c1nc2ccc(-c3cn[nH]c3)cc2c(=O)[nH]1	81*	1	0	28
CC(=O)C1=C(O)C(=O)N(c2nc3ccccc3s2)C1c1ccc(Cl)cc1Cl (configuration not stated)	66*	1	0	20
COc1cc(/C=C2/C(=O)N(C)c3ccccc32)cc(OC)c1O	41*	0	0	19
Cc1ccc(/C=N/NC(=O)c2cc(-c3ccccc3)n[nH]2)cc1	-8	1	0	-5
O=C(COc1ccccc1-c1ccccc1)N/N=C/c1cccnc1	47*	-1	0	-2
COc1cc(C2C(C#N)=C(N)OC3=C2C(=O)CC(C)(C)C3)cc(OC)c1OC(C)=O (configuration not stated)	0	-1	1	5
O=C1C2C(c3ccccc3)OC3(C(=O)c4ccccc4C3=O)C2C(=O)N1c1ccccc1 (configuration not stated)	-1	0	0	-5
CN1CCC(OC(=O)C2CCN(S(=O)(=O)c3cccc4nsnc34)CC2)CC1	1	0	0	2
CCn1c(SCc2cccnc2)nnc1-c1cc2ccccc2cc1O	44*	0	0	-2
SMILES	TEAD-YAP block	GPR151 activ	FBW7 act	MITF primary
Cc1cccn2c(=O)c(/C=N/O)c(Sc3nc4ccccc4s3)nc12	10	2	0	7
O=C(CC1C(=O)N(c2ccc(Cl)cc2)C(=S)N1CCc1ccc(Cl)cc1)Nc1ccc(F)cc1 (configuration not stated)	-11	-1	2.0*	21
COC(=O)c1ccc(N2C(=O)CC(NCc3ccc(OC)cc3)C2=O)cc1 (configuration not stated)	8	-1	0	-125
Cc1sc2nc(C)n(C3CCN(C(=O)c4ccncc4)CC3)c(=O)c2c1C	40*	0	0	-14
COc1ccc(/C=N/NC(=O)C2CC(=O)N(c3ccc(Cl)cc3)C2)cc1 (configuration not stated)	0	2	0	3
CCCc1cc(N2CCN(c3ccc(OC)cc3)CC2)n2cnnc2n1	42*	0	0	-5
CN(c1ccccc1)S(=O)(=O)c1ccc(C(=O)Nc2ccccc2Oc2ccccc2)cc1	-9	1	1	7
Cc1cc(C)c2c3c1C1C=CCC1CN3C(C(=O)O)C1CC=CC21 (configuration not stated)	-2	0	2.5*	25
